Compounds with a hit are over-represented: about 3.8% of the library has one in this group of screens.
HepG2 tox: qHTS for Inhibitors of TGF-b: Cytotox Counterscreen. HepG2 CAGA-GFP viability, ATP luminescence, 18 h. Potency, µM (titrated, usually from 46.1 µM), inactives show top-dose activity change, negative = cytotoxicity, actives largely listed as cytotoxic. 410,000 tested, 0.76% active
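HepG2 CAGA-GFP cells (1000/well, DMEM with 1% FBS) received compound, then TGF-beta at 500 pg/mL final, and were incubated 18 hours at 37 degrees C. Viability was read by CellTiter-Glo luminescence. Media-only wells were set as complete cell-killing and DMSO as no toxicity.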
ATXN viability: Viability Counterscreen for Primary qHTS for Inhibitors of ATXN expression; S2 cells (HEK-293 line with an ATXN2-luciferase reporter) viability, CellTiter-Fluor protease fluorescence, 24 h; Potency, µM (highest dose often 56.7 µM), hits mostly cytotoxic; 400,000 tested, 0.49% active; note: nearly all actives have a fitted effect of over 40% in size
HT1080 IDH1KD tx: qHTS for induction of synthetic lethality in tumor cells producing 2HG: qHTS for the HT-1080-IDH1KD cell line; AID 686971, 2013; HT-1080 IDH1 knockdown viability, ATP luminescence, 48 h; 360,000 tested, 2% active; Potency, µM (doses to about 46.1 µM), inactives show at the top dose activity, negative = toxicity, hits mostly cytotoxic;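 note: 0% = DMSO wells and -100% = cell-free medium wells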
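Luminescent ATP read-out (CellTiter-Glo, 10 min at room temperature) after 48 h compound exposure at 37 °C gave viability of IDH1-knockdown HT-1080 cells. Activity was normalised to DMSO and cell-free wells, then fitted as concentration-response curves.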
ATXN2 expr inh: Primary qHTS for Inhibitors of ATXN expression | Potency, µM (highest dose often 57 µM), for inactives: at the top dose activity change, negative = inhibition, usual class: inhibitors | HEK-293 ATXN2-luciferase reporter, luminescence, 24 h | 360,000 tested, 0.72% active; note: % is set by controls: 0 for no effect and ±100 for the full control effect; nearly all actives have a fitted effect of over 55% in size
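qHTS (up to 57 uM final) was run with 24 h compound exposure of reporter cells at 37 °C. Each well was multiplexed: SteadyGlo luminescence measured ATXN2-luciferase expression after a fluorogenic Gly-Phe-AFC viability readout (25 uM final).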
TGFb inhibitor: qHTS for Inhibitors of TGF-b; Potency, µM (titrated, usually from 46.1 µM), inactives show at the highest dose activity, negative = inhibition, actives largely listed as inhibitors; 410,000 tested, 1.2% active; HepG2 CAGA-GFP TGF-b/SMAD3 reporter, GFP fluorescence, 18 h; TGF-beta stimulated, 500 pg/mL final; note: % is set by controls: 0 for no effect and ±100 for the full control effect; nearly all actives have a fitted effect of over 65% in size
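Inhibition was scored as loss of TGF-beta-induced (500 pg/mL final, 18 hours, 37 degrees C) GFP in HEPG2 cells carrying a CAGA-GFP reporter, in DMEM with 1% FBS. Well GFP was summed per cell; Activity was normalised to unstimulated and stimulated DMSO wells, then concentration-response fitting.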
HT1080-NT tox: qHTS for induction of synthetic lethality in tumor cells producing 2HG: qHTS for the HT-1080-NT fibrosarcoma cell line; 360,000 tested, 1.6% active; AID 686970, 2013; Potency, µM (top dose mostly 46.1 µM), inactives show top-dose activity, negative = less viability, most hits filed as cytotoxic; HT-1080-NT fibrosarcoma viability, CellTiter-Glo ATP luminescence, 48 h;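 note: NT is the 2HG producing partner of a matched IDH1 knockdown line; 0% = DMSO-treated cells and -100% = media-only wells without cells; nearly all actives have a fitted effect of over 55% in size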
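Read-out is CellTiter-Glo luminescence after 10 minutes at room temperature, following 48 hours' compound treatment of HT-1080-NT cells (750 cells/well, RPMI, 5% FBS, 37 degrees C).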
* hit, by the source's call; i = inactive; u = inconclusive; x = no result given. Calls come from the whole dose curve; as a rule, active = well fitted curve in the direction sought with a large enough effect; inconclusive = small, poorly fitted or top-dose-only effect, or another doubt; inactive = no such curve, though single readings can be large; an effect the other way counts as inactive or inconclusive. Potency is the fitted concentration of half-maximal effect.

SMILES | HepG2 tox | ATXN viability | HT1080 IDH1KD tx | ATXN2 expr inh | TGFb inhibitor | HT1080-NT tox
Cc1cc(C)c2sc(N(Cc3cccnc3)C(=O)CCOc3ccccc3)nc2c1 | -11% | x | x | x | -6% | x
CC1=C(C(=O)OCc2ccc3c(c2)OCO3)C(c2ccc(F)cc2)NC(=O)N1 (stereo not drawn) | -22% | u | 5µM* | u | -28% | 4.5µM*
Cc1ccc(SCc2[nH]nc3c2C(c2ccco2)C(C#N)=C(N)O3)cc1 (stereo not drawn) | 13µM* | i | -24% | -7% | u | u
CCN1C/C(=C/c2ccc(OC)c(O)c2)C(=O)/C(=C/c2ccc(OC)c(O)c2)C1 | -2% | u | u | x | u | u
Cc1ccc(S(=O)(=O)Nc2ccc3c(c2)CC(=O)N([C@H](C)CO)C[C@@H](C)[C@H](CN(C)Cc2ccc(-c4ccccc4)cc2)O3)cc1 | -93% | 22µM* | u | u | 11µM* | u
Cc1cccc(Sc2ccc([N+](=O)[O-])cc2[N+](=O)[O-])n1 | -14% | i | 18µM* | x | -21% | u
Cc1ccc(C(=O)N/C(=C/c2ccc(-c3cc(C(F)(F)F)ccc3Cl)o2)C(=O)NCc2cccnc2)cc1 | 0% | i | -21% | -29% | 13µM* | -17%
CCOC(=O)c1sc(N(Cc2ccccc2)C(=O)COC(=O)c2ccc(O)cc2)nc1C | -97% | i | -21% | u | 13µM* | -19%
CCCN1CCC(=NNc2ccc(S(N)(=O)=O)cc2[N+](=O)[O-])CC1 | -40% | i | 1% | 33% | -38% | -2%
CN(C)CCNc1ccc2ncn3c4ccc(O)cc4c(=O)c1c23 | 1% | i | 21µM* | 4µM* | u | u
CN1CCN(c2oc(-c3ccc(OCc4ccc(Cl)cc4)cc3)nc2C#N)CC1 | 7% | x | x | x | 7% | x
Cc1ncc2c(c1CNS(=O)(=O)N(C)C)CCN(C(=O)c1ccc(-c3ccc(F)cc3)cc1)C2 | x | i | x | x | x | x
CCn1c(SCC(=O)Nc2cc(C)ccc2F)nnc1-c1ccccc1O | -17% | i | x | -12% | -13% | x
CCOc1ccc(N2CC(c3nc4ccccc4n3CCCOc3ccccc3OC)CC2=O)cc1 (stereo not drawn) | -13% | 18µM* | x | u | -29% | x
CC1COC2(CCN(c3nc(=O)c4cc(C(F)(F)F)cc([N+](=O)[O-])c4s3)CC2)O1 (stereo not drawn) | x | x | x | 68% | x | x
COc1cc(C2CC(=O)N(Cc3ccc(F)cc3)c3ccccc3S2)cc(OC)c1OC (stereo not drawn) | -30% | x | x | u | u | x
Oc1ccc(N2CCN(C(=S)NCCc3ccccc3)CC2)cc1 | 5% | i | 3.7µM* | u | 9% | u
CCn1cc(CN2CCCC(C(=O)Nc3ccc(-c4nc5ccccc5[nH]4)cc3)C2)c(C)n1 (stereo not drawn) | -1% | i | u | 0% | 0% | -22%
Cc1cnc(C)c(-c2cc(F)cc3c2OC(CNC(=O)Cc2ccccc2C)C3)n1 (stereo not drawn) | x | i | x | x | x | x
Clc1ccccc1OCCNc1nc(NCC2CC2)nc2ccsc12 | -33% | u | 18µM* | u | u | u
CS(=O)(=O)c1ccc(C(=O)OCC(=O)NCC2CCCO2)cc1[N+](=O)[O-] (stereo not drawn) | -52% | x | x | x | u | x
C=CCNc1nc(NCc2ccc(N(C)C)cc2)c2sc(-c3ccccc3)cc2n1 | 13µM* | u | u | -8% | u | u
COc1ccc(-c2cc(C(F)F)n3ncc(C(=O)N4CCc5ccccc54)c3n2)cc1 | 5% | i | 2.9µM* | x | 9% | 3.3µM*
